Assay results from the supplement of paper PMC10338343.
± gives the standard deviation.

Legend:
[1] = system: MILI (PIWIL2) piRISC loaded with piRNA #1 (26 nt); assay: pre-steady-state target cleavage rate (min^-1); guide: piRNA #1 5'p-UGAGGUAGUAGGUUGUAUAGUAUCCA; higher = faster piRNA-guided slicing of the target; conditions: auxiliary factor: 500 nM mouse GTSF1;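 further: 1 nM active piRISC with 0.1 nM target library at 33 °C single turnover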
Outline: (§1)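 In HEPES–potassium acetate buffer at 33 °C, […] transcribed, DNA-blocked target RNA library was mixed with 1 nM active affinity-purified piRISC carrying one synthetic guide, with or without 500 nM GTSF1 partner protein, for 0–8 or 0–960 min. Uncleaved targets were sequenced and normalised to depth and to weakly complementary targets; three trials were pooled and k3 was capped at 0.0001 min^-1. The pre-steady-state cleavage rate followed from a burst-and-steady-state fit.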

[2] = system: EfPiwi piRISC loaded with piRNA #1 (26 nt); assay: pre-steady-state target cleavage rate (min^-1); auxiliary factor: 500 nM Ephydatia muelleri Gtsf1; guide: piRNA #1 5'p-UGAGGUAGUAGGUUGUAUAGUAUCCA; MIWI and MILI are mouse PIWI proteins and EfPiwi is from a freshwater sponge; tags in brackets are library labels; higher = faster piRNA-guided slicing of the target
Outline: as §1

Row | Sequence | pre-steady-state target cleavage rate [1] | pre-steady-state target cleavage rate [2]
1 | GGAGACGAUACUAAACAACGUACUACCUCA | 0.017 ± 0.0026 | 0.00192 ± 0.0019
2 | GGAGACCUAACUAUACAACGUACUACCACA | 0.0131 ± 0.0058 | 0.0055 ± 0.0049
3 | GGAGACCUAUCUAUACAACCUACUACCUCA [g2:g20:cont:t1A] | 0.11 ± 0.018 | 0.0119 ± 0.0046
4 | GGAGAGGAUACUAUACAACGCUACUACCUCA | 0.00299 ± 0.0026 | 0.00523 ± 0.0033
5 | GGAGUGGUUACUAUACAACCUACAACCUCA | 0.0861 ± 0.0095 | 0.00227 ± 0.0015
6 | GGAGAGGUUACUAUACAACCUACUACCACA | 0.0673 ± 0.0096 | 0.00331 ± 0.0014
7 | GGAGACGUUACAAUACAACCUACUACCUCA | 0.163 ± 0.015 | 0.0105 ± 0.0045
8 | GGAGUGGAUACUAUACAACGUACUUCCUCA | 0.0153 ± 0.0037 | 0.00364 ± 0.0017
9 | GGAGACCAUACUAUACAACUACUACCUCA | 0.0423 ± 0.0075 | 0.00486 ± 0.0035
10 | GGAGAGGAUACUAAUACAACCUACUACCUCA | 0.147 ± 0.011 | 0.128 ± 0.048
11 | GGAGUGGAUAGUAUACAACCUACUACCUCA | 0.0868 ± 0.0069 | 0.00712 ± 0.0031
12 | GGAGAGCAUACUAAACAACCUACUACCUCA | 0.158 ± 0.015 | 0.00417 ± 0.0033
13 | GGAGAGGAUGACUAUACAACCUACUACCUCA | 0.0775 ± 0.015 | 0.01 ± 0.006
14 | GGAGUGGAUACUACUACAACCUACUACCUCA | 0.193 ± 0.012 | 0.114 ± 0.038
15 | GGAGUGGAUACUAUACAACCUACCUACCUCA | 0.128 ± 0.0098 | 0.00423 ± 0.0017
16 | GGAGACCUAACUAUACAACCUACUGCCUCA | 0.102 ± 0.024 | 0.0364 ± 0.015
17 | GGAGACGAUACUAUACAACCUGCUACCUCA | 0.0677 ± 0.008 | 0.128 ± 0.046
18 | GGAGACCUAUGUCAUACAACCUACUACCUCA | 0.0265 ± 0.008 | 0.00679 ± 0.0034
19 | GGAGACCUAUGUAUACAACCUACUGACCUCA | 0.0132 ± 0.0038 | < 0.0001
20 | GGAGACCAUACUAUACAACCUACUUCCUGA | 0.0889 ± 0.02 | 0.00388 ± 0.0027

Row | Sequence | pre-steady-state target cleavage rate [1] | pre-steady-state target cleavage rate [2]
21 | GGAGUGGAUACUAAACAACCUAGUACCUCA | 0.0567 ± 0.011 | 0.00256 ± 0.0016
22 | GGAGUGCGAUACUAUACAACCUACUACCUCA | 0.206 ± 0.013 | 0.136 ± 0.044
23 | GGAGACGAUACCAUACAACCUACUACCUCA | 0.236 ± 0.027 | 0.124 ± 0.045
24 | GGAGUGGAAACUAUACAUCCUACUACCUCA | 0.275 ± 0.024 | 0.0101 ± 0.0045
25 | GGAGACCUAACUAUACAACCUACUACCACA | 0.176 ± 0.038 | 0.00545 ± 0.0034
26 | GGAGACCUAUCUAUACAACCUACUACUUCA | 0.0866 ± 0.0097 | 0.0119 ± 0.0067
27 | GGAGAGGAUAGUAUACAACCUACUACCUCA | 0.0476 ± 0.01 | 0.00608 ± 0.0032
28 | GGAGACCUAUGUAUACAACCUACUACCUCA [g2:g19:cont:t1A] | 0.0765 ± 0.012 | 0.00649 ± 0.0034
29 | GGAGACCAUAGAAUACAACCUACUACCUCA | 0.0281 ± 0.0057 | 0.00684 ± 0.0033
30 | GGAGUGGAUACUAUACAACCUACGACCUCA | 0.0834 ± 0.0092 | 0.00416 ± 0.0017
31 | GGAGUGGAUACUAUACUACCUUCUACCUCA | 0.0207 ± 0.0034 | 0.00331 ± 0.0022
32 | GGAGAGGAUACUAUACAACCUACUACCUACA | 0.133 ± 0.016 | 0.00995 ± 0.0044
33 | GGAGACCUAACUAUGCAACCUACUACCUCA | 0.12 ± 0.013 | 0.00447 ± 0.0039
34 | GGAGAGGAUACUAUACAACCUACUACCUCU [g2:g25:cont:t1U] | 0.238 ± 0.025 | 1.56 ± 0.47
35 | GGAGAGGAUACUAUAGAACCUUCUACCUCA | 0.00389 ± 0.0026 | 0.003 ± 0.002
36 | GGAGACCUAUCUAUACAACCUACAACCUCA | 0.0886 ± 0.013 | 0.00366 ± 0.0032
37 | GGAGACCUUACUAUACAACCUAGUUCCUCA | 0.0143 ± 0.0048 | 0.00334 ± 0.0033
38 | GGAGACCAUACUAUACAACCUACUACAUCA | 0.0875 ± 0.011 | 0.00692 ± 0.004
39 | GGAGACCUAACUAAACAACCUACUACCUCA | 0.0743 ± 0.017 | 0.00631 ± 0.0031
40 | GGAGUGGAUACUAUACAAGCUAGUACCUCA | 0.0743 ± 0.014 | 0.00287 ± 0.0014

Row | Sequence | pre-steady-state target cleavage rate [1] | pre-steady-state target cleavage rate [2]
41 | GGAGACCUAACUAUACAACGUACUUCCUCA | 0.0215 ± 0.0078 | 0.00713 ± 0.0049
42 | GGAGAGGAUACUAUUACAACCUACUACCUCA | 0.167 ± 0.012 | 0.0933 ± 0.04
43 | GGAGACCAUACUAUACAACCUACUACCUCG [g2:g23:cont:t1G] | 0.195 ± 0.017 | 0.0177 ± 0.0074
44 | GGAGACGAUACUAUUCAACCUACAACCUCA | 0.103 ± 0.013 | 0.0024 ± 0.0017
45 | GGAGUGGAUACUAACAACCUACUACCUCA | 0.183 ± 0.011 | 0.00566 ± 0.0038
46 | GGAGACCUAUGUAUACAACCUACUACCUUA | 0.0696 ± 0.0086 | 0.00547 ± 0.0039
47 | GGAGACCUAACUAUACAACAUACUACCUCA | 0.0407 ± 0.0099 | 0.00659 ± 0.0046
48 | GGAGACGAUACUAAACAACCUACUACGUCA | 0.0907 ± 0.012 | 0.00304 ± 0.003
49 | GGAGACCUUACUAUACAACCUACUACGUGA | 0.137 ± 0.024 | 0.00535 ± 0.0036
50 | GGAGACCAUACUAUACAUCGUACUACCUCA | 0.0535 ± 0.0071 | 0.0027 ± 0.0021
51 | GGAGAGGAUACUAUACAACCUACUACCUGCA | 0.137 ± 0.012 | 0.00613 ± 0.0026
52 | GGAGAGGAUACUAUACAACCUACUUACCUCA | 0.162 ± 0.015 | 0.00951 ± 0.004
53 | GGAGACGAUACAAUACAACCUACUACCACA | 0.204 ± 0.019 | 0.00392 ± 0.0029
54 | GGAGACGAUUCUAUACAACCUUCUACCUCA | 0.0216 ± 0.0072 | 0.00518 ± 0.0027
55 | GGAGACCUUACUAUACAACCUACUACACUCA | 0.15 ± 0.022 | 0.0028 ± 0.0026
56 | GGAGUCCUUACUAUACAACCUACUACCUCA | 0.174 ± 0.011 | 0.0555 ± 0.021
57 | GGAGACCAUACGUAUACAACCUACUACCUCA | 0.212 ± 0.035 | 0.159 ± 0.064
58 | GGAGAGGAUACUAUACAACCUACUUCCUCA | 0.0124 ± 0.0047 | 0.00514 ± 0.0026
